D2 ag-1 – agonists of human D2 dopamine receptor. P14416. HEK293 T-REx D2 cells, calcium flux agonist mode. activation, % at 2 µM. 0.53% of 340,000 active. AID 485358;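 active = activation over 3 SD above normal in the single-dose calcium agonist read, cut at about 30% in these data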
Target sequence (P14416 whole entry, looked up): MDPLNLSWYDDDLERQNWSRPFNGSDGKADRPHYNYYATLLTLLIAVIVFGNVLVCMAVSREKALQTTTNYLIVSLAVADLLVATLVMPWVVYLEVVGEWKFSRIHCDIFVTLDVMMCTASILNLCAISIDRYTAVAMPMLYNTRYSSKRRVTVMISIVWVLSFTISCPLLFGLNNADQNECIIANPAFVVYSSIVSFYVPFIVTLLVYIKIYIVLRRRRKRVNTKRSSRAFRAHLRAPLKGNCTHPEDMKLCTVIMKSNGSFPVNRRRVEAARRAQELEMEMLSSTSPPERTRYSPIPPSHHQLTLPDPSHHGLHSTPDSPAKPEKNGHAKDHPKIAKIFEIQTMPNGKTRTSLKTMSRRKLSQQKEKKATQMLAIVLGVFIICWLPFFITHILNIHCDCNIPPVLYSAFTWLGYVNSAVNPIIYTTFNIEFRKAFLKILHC
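Calcium-flux readout, 1 cycle/sec over 180 s following compound pin transfer, in inducible HEK293 Trex D2 cells (force-coupled); dopamine controls included. Positive calcium responses during this window marked compounds as potential agonists.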
D2 PAM-1 – human D2 receptor positive allosteric modulation; P14416; DiscoveRx D2 beta-arrestin cells, luminescence, 90 min; 100% = 57 uM dopamine signal; potentiation, % (no concentration beside the values); 0.23% of 360,000 active; AID 624464; in the data active = potentiation above about 50%; inconclusive = mostly about 30% to 49%
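PathHunter D2 cells, attached overnight at 37 deg C, received compound in DMSO plus dopamine at EC20 (50 nM final) for 90 min at 37 deg C. Beta-arrestin recruitment was read as luminescence after 1 h with detection reagent at ambient temperature.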
D2 PAM-2 – positively modulates the human D2 dopamine receptor allosterically | P14416 | HEK293 T-REx D2, calcium flux, EC20 dopamine potentiation | potentiation, % at 10 µM | 0.34% of 340,000 active;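 active = potentiation over 3 SD above the plate norm, cut at about 30% in these data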
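Potentiation of an EC20 dopamine calcium response measured kinetically over 180 s, after a preceding 180 s compound-only read flagging agonists. Cells: inducible Hek293 Trex D2 line, 4000/well, cultured overnight at 30 C before dye loading.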
D2 antagonist – antagonizes the human D2 dopamine receptor. P14416. HEK293 TREx D2 cells, calcium flux, dopamine EC80. inhibition, % at 10 µM. 2% of 340,000 active; in the data active = inhibition above about 30%; inactive = below that, where a call was filed
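Tetracycline-induced HEK293 TREx cells expressing D2 receptor forced-coupled to calcium signalling, loaded with no-wash calcium dye. Compounds added and calcium flux read 180 s, then dopamine added at EC80 and read a further 180 s.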
D2 ag-2 – human D2 receptor agonism in beta-arrestin assay; 0.084% of 360,000 active; P14416; activation, % (no concentration beside the values); DiscoveRx PathHunter D2 beta-arrestin, luminescence, 90 min; 100% = 57 uM dopamine signal; in the data active = activation above about 40%; inconclusive = between about 15% and that limit
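Agonist mode: compounds alone added to overnight-plated D2 PathHunter cells for 90 min at 37 C, with 57 uM final dopamine (EC100) defining full response. Beta-arrestin recruitment detected by chemiluminescent reagent, read after 1 h at ambient temperature.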
A number is an active result; – = inactive; ? = inconclusive; · = not tested or not shown. Most compounds without a hit are left out; they make up all but 2.4% or so of the library.

SMILES	D2 ag-1	D2 PAM-1	D2 PAM-2	D2 antagonist	D2 ag-2
CC(C)(C)OC(=O)NC1CC2CCCC(C1)N2Cc1ccccc1 (stereo unspecified)	–	–	–	59.9	–
COCc1nnc(NC(=O)c2ccc(OC)cc2OC)s1	–	–	38	39	–
Nc1cc(Cl)nnc1Cl	–	–	–	35.8	–
CC(C)(C)c1cc(C(=O)N/N=C/c2cc3c(cc2Br)OCO3)n[nH]1	–	–	–	49	–
CC(=O)C1=C(C)OC(N)=C(C#N)C1c1cc2cc(C)c(C)cc2nc1Cl (stereo unspecified)	–	–	–	31	–
O=c1c(O)c(-c2cccs2)oc2ccc(Cl)cc12	93	–	–	51	–
COC(=O)[C@@]1(Cc2ccc(OC)cc2)[C@@H]2[C@@H](CC(=O)[C@H]2CC(=O)C(=O)N(C)C)CN1C(=O)c1ccccc1	–	–	–	–	–
S=C(Nc1ccccc1Cl)N1CCC(c2ccccc2)C1 (stereo unspecified)	–	–	–	–	–
COCC(C)n1c(C)cc(C(=O)COC(=O)/C=C/c2cccc(F)c2)c1C (stereo unspecified)	–	–	53	–	–
CCN(CC)CCCNC(=O)CN1C(=O)CSc2ccc(S(=O)(=O)N3CCOCC3)cc21	–	–	–	–	–
CN(C)c1ccc(CN(CC2CCCO2)C(=O)COc2ccccc2Cl)cc1 (stereo unspecified)	·	·	–	·	·
CC(C)(CO)NS(=O)(=O)c1ccc2c(c1)C(=O)c1cc(S(=O)(=O)NC(C)(C)CO)ccc1-2	–	–	–	–	–
O=C(/C=C/c1ccccc1Cl)NC1CCCCC1	–	–	–	–	–
c1ccc(COc2cccc(CN3CCN(c4ccccn4)CC3)c2)cc1	–	?	–	–	48
CC(=O)Nc1ccc(NC(=O)C(C)OC(=O)CC2CCCC2)cc1 (stereo unspecified)	–	–	–	–	–
CCOC(=O)c1c(NC(=O)CSc2ncn[nH]2)sc(C(=O)NC)c1C	–	–	–	–	–
O=C(Cn1c(=O)nc(-c2ccccc2)c2cc(Cl)ccc21)NCCCc1ccccc1	–	·	–	·	·
CCCSCCCNC(=O)c1ccc(C)c(NC(=O)c2nsc3ccccc23)c1	–	·	–	·	·
COC(=O)c1ccccc1COc1cccn2c(N(C)C(=O)CCC3CCCC3)c(C)nc12	·	–	·	·	–
COc1ccc(N2CCC(CNC(=O)Nc3cccc(OC)c3)C2)cc1 (stereo unspecified)	–	–	–	57	–
O=C(Nc1ccccc1)C1=C(c2ccccc2)S(=O)(=O)CCS1(=O)=O	–	–	58	–	–
CC(C)=C(C#N)c1nc2ccccc2s1	–	–	–	–	–
C=CCN(CC=C)C(=S)Nc1cc(Cl)ccc1OC	–	–	–	–	42
Cc1ccc(NC(=O)N2CCN(c3ncccc3C(F)(F)F)CC2)cc1	–	–	–	37.4	–
CCOc1ccc2ccccc2c1/C=N\NC(=O)c1ccc([N+](=O)[O-])cc1	–	–	–	39	–
SMILES	D2 ag-1	D2 PAM-1	D2 PAM-2	D2 antagonist	D2 ag-2
CCOCCCNC(=O)c1ccc(Cn2c(=O)c3cccn3c3cccnc32)cc1	–	·	·	·	·
O=c1c([N+](=O)[O-])c(NCCN2CCCCCC2)c2ccccc2n1-c1ccccc1	–	–	–	49	–
CC(=O)Nc1ccc2nc3c(=O)[nH]c(=O)[nH]c3nc2c1	–	·	–	·	·
O=c1oc2c(O)cccc2cc1-c1nc2ccccc2[nH]1	149	–	–	–	–
Cc1ccc(-n2nc3c(c2NC(=O)c2ccco2)CS(=O)C3)c(C)c1 (stereo unspecified)	–	–	–	33	–
OCC1(Cc2ccc(Cl)cc2)CCN(Cc2ccccc2F)CC1	–	–	–	–	–
COc1cccc(CNC(=O)Cn2c(=O)nc(-c3ccccc3F)c3cc(Cl)ccc32)c1	–	·	–	·	·
Cc1ccc(NC(=O)C(C)Sc2nc(=O)cc(N)n2-c2cccc(C)c2)cc1 (stereo unspecified)	–	·	–	·	·
O=C(CSc1n[nH]c(-c2ccc(S(=O)(=O)N3CCCCC3)cc2)n1)Nc1nccs1	–	–	–	39.2	–
O=c1[nH]c2ccccc2cc1CN(CC1CCCO1)S(=O)(=O)c1ccccc1 (stereo unspecified)	–	–	–	35	–
O=C(NCCCN1CCC(Cc2ccccc2)CC1)c1ccc2nc(N3CCOCC3)sc2c1	–	–	–	48	–
Cc1ccc(C)c(OCCC(=O)OCC(=O)N2c3ccccc3NC(=O)C2(C)C)c1	–	–	–	42.3	–
CCN(C(=O)N(CC)c1ccccc1)c1ccccc1	–	–	–	43	–
Cc1ccc(C(=O)Nc2ccccn2)cc1S(=O)(=O)N1CCOCC1	–	–	–	35	–
O=C(c1cc(COc2c(F)cccc2F)on1)N1CCC(c2ccccc2F)C1 (stereo unspecified)	–	–	–	–	–
O=C(COC(=O)c1cccnc1)Nc1cccc2ccccc12	–	–	–	32	–
O=C(NCC(c1cccnc1)N1CCN(c2ccccc2F)CC1)c1ccc(F)cc1 (stereo unspecified)	–	·	–	·	·
CCn1nc(C)c(CN2CCC(C(=O)Nc3cccc(-c4cccc(F)c4)c3)CC2)c1C	–	–	–	37.8	–
O=C(CCS(=O)(=O)Cc1ccc(Cl)cc1)NCCCN1CCN(c2ccccc2F)CC1	–	–	–	–	–
Cc1cc(=O)[nH]c(Nc2c(C)n(C)n(-c3ccccc3)c2=O)n1	–	–	–	–	–
NC(=O)CSc1nnc(-c2cnccn2)n1-c1ccccc1	–	–	36.2	–	–
NC(=O)c1cccnc1	–	–	–	40	–
O=C(COC(=O)CCCC1=NS(=O)(=O)c2ccccc2N1)Nc1ccccc1	–	–	38	–	–
COc1ccc(NC(=O)c2ccc(-c3ccccc3C(F)(F)F)o2)cc1	–	–	–	49.3	–
CN(CCCNC(=O)c1cccn2c(=O)c3ccccc3nc12)Cc1ccccc1	–	–	–	31.0	–
SMILES	D2 ag-1	D2 PAM-1	D2 PAM-2	D2 antagonist	D2 ag-2
O=C1NC(=O)C(Nc2cccc3ccccc23)S1 (stereo unspecified)	–	62.7	–	–	–
Cc1cc(=O)[nH]c2nc3ccccc3n12	·	–	·	·	–
COCCN(C(=O)CCC(=O)Nc1cc(C)on1)C(C(=O)NC(C)(C)C)c1ccccc1Cl (stereo unspecified)	–	–	·	45.3	–
O=C1NC(=Nc2ccc(Cl)cc2)/C(=C/c2ccco2)S1	–	–	–	59	–
Cc1cccc(Nc2nc(N3CCOCC3)nc(N3CCOCC3)n2)c1	–	–	–	–	–
COc1ccc(C(C(=O)NC2CCCCC2)N(C(=O)CCl)c2ccc(C)cc2)cc1 (stereo unspecified)	–	–	–	–	–
Cc1ccc(C(=O)CSc2nnc3ccc4ccccc4n23)cc1	·	·	–	·	·
COc1ccc(CCNC(=O)C2CC(=O)N(C3CCCCCCC3)C2)cc1OC (stereo unspecified)	–	–	–	92.7	–
CCC1(c2ccccc2)C(=O)NCNC1=O	–	–	–	33	–
Nc1nc2ccccc2n1S(=O)(=O)c1ccccc1	·	–	·	·	–
CCN(CC(=O)Nc1ccc(NC(C)=O)cc1)C(=O)C1(c2ccc(Cl)cc2)CCC1	·	–	·	·	–
OC(CN1CCN(c2cccc(Cl)c2)CC1)c1ccccc1 (stereo unspecified)	–	–	–	53	–

Screening data: PubChem, National Center for Advancing Translational Sciences (NCATS)
